The entries come from a sample that favours hits as a whole.
TDP1 cell CPT = qHTS for Inhibitors of human tyrosyl-DNA phosphodiesterase 1 (TDP1): qHTS in cells in presence of CPT. chicken DT40 Tdp1-/-;hTDP1 cells + 20 nM CPT, ATP luminescence, 48 h. Potency, µM (series often up to 46.2 µM), for the others: at the top dose activity change, negative = growth inhibition, actives largely listed as inhibitors. 420,000 tested, 12% active; further: potency means the concentration at half of the fitted maximal effect; nearly all actives have a fitted effect of over 55% in size
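Cell growth measured by CellTiter-Glo luminescence after a minimum 48 h, 37 C compound exposure with 20 nM CPT in Tdp1-knockout DT40 cells stably expressing hTDP1, seeded 400/well; qHTS titration format.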
HT1080-NT tox = qHTS for induction of synthetic lethality in tumor cells producing 2HG: qHTS for the HT-1080-NT fibrosarcoma cell line; HT-1080-NT fibrosarcoma viability, CellTiter-Glo ATP luminescence, 48 h; AID 686970, 2013; 360,000 tested, 1.6% active; Potency, µM (titrated, usually from 46.1 µM), without a hit: top-dose activity, negative = less viability, actives largely listed as cytotoxic;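 further: NT is the 2HG producing partner of a matched IDH1 knockdown line; potency means the concentration at half of the fitted maximal effect; 0% = DMSO-treated cells and -100% = media-only wells without cells; nearly all actives have a fitted effect of over 55% in size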
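Read-out is CellTiter-Glo luminescence after 10 minutes at room temperature, following 48 hours' compound treatment of HT-1080-NT cells (750 cells/well, RPMI, 5% FBS, 37 degrees C).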
DT40 TDP1 no CPT = qHTS for Inhibitors of human tyrosyl-DNA phosphodiesterase 1 (TDP1): qHTS in cells in absence of CPT; DT40 Tdp1-/- hTDP1 cells, no CPT, ATP luminescence, 48 h; Potency, µM (series often up to 46.2 µM), for inactives: top-dose activity change, negative = growth inhibition, usual class: inhibitors; 420,000 tested, 15% active; AID 686978, 2013; further: potency means the concentration at half of the fitted maximal effect; nearly all actives have a fitted effect of over 55% in size
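Growth kinetics read by CellTiter-Glo luminescence after ≥48 hr at 37 °C. Cells: DT40 Tdp1-/- stably carrying human TDP1, 400 per well, compound exposure in the absence of CPT (DMSO vehicle).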
HT1080 IDH1KD tx = qHTS for induction of synthetic lethality in tumor cells producing 2HG: qHTS for the HT-1080-IDH1KD cell line | Potency, µM (top dose mostly 46.1 µM), for inactives: top-dose activity, negative = toxicity, usual class: cytotoxic | HT-1080 IDH1 knockdown viability, ATP luminescence, 48 h | 360,000 tested, 2% active;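 further: potency means the concentration at half of the fitted maximal effect; 0% = DMSO wells and -100% = cell-free medium wells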
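Using the IDH1-knockdown HT-1080 line run in the same batch and compound series as the NT line, viability after 48 h at 37 °C was determined by CellTiter-Glo luminescence and expressed as % activity.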
IL-1B inflam inh = qHTS for Inhibitors of Inflammasome Signaling: IL-1-beta AlphaLISA Primary Screen; THP-1 LPS/ATP IL-1B secretion, AlphaLISA, 16 h; active compounds read low; activity change, % at 57.5 µM; 360,000 tested, 4.7% active; in the data active means activity change below about -50%; inconclusive means mostly about -30% to -49%
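Secreted IL-1B measured by AlphaLISA bead assay after 16 h compound exposure of THP-1 cells; compounds (final up to 57.5 uM) added 1 h before LPS (250 ng/mL) and ATP (1.25 mM) stimulation; lower signal means less secretion.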
ALOX12 inh = Primary qHTS assay for inhibitors of human arachidonate 12S-lipoxygenase (ALOX12): Round 2; Polyunsaturated fatty acid lipoxygenase ALOX12 (Homo sapiens), P18054; AID 1671190, 2021; 580,000 tested, 1.1% active; purified 12hLO, xylenol orange hydroperoxide absorbance; Potency, µM (highest dose often 108 µM), without a hit: at the highest dose activity change, negative = inhibition, actives largely listed as inhibitors; further: potency means the concentration at half of the fitted maximal effect
Target sequence (P18054 whole entry, looked up): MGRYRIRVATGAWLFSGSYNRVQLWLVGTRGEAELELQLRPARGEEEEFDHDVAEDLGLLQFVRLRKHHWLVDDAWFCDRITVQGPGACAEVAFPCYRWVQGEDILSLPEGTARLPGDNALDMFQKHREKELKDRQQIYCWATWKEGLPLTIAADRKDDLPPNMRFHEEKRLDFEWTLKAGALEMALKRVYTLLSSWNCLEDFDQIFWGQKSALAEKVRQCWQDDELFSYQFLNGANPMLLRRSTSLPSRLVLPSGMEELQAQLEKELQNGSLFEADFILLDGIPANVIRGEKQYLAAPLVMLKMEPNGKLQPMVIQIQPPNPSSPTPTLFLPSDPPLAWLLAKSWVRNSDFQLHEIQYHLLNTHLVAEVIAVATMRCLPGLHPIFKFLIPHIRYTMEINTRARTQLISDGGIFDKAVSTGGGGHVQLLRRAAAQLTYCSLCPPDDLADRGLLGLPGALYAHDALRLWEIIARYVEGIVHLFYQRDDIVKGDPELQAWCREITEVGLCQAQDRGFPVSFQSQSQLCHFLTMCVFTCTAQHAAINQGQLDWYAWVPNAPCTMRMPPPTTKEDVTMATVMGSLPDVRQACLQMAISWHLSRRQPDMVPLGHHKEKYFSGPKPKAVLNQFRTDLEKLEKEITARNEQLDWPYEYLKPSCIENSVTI
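Hydroperoxide product was detected by ferrous iron/xylenol orange as the 573 to 405 nm absorbance ratio. Arachidonic acid at 40 uM (final) was turned over for 30 min at room temperature by 150 nM human 12hLO, pH 7.0 Hepes buffer, after 15 min compound preincubation.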
An asterisk follows results filed as active; ? = inconclusive; . = not tested or not shown; [ ] = another dose, or the depositor's remark. Unless noted, the call rests on the fitted dose curve; in most records, active means well fitted curve in the direction sought with a large enough effect; inconclusive means small, poorly fitted or top-dose-only effect, or another doubt; inactive means no such curve, though single readings can be large; an effect the other way counts as inactive or inconclusive. Unless noted, on the % scale 0 is the no-effect control and ±100 the full control effect.

SMILES	TDP1 cell CPT	HT1080-NT tox	DT40 TDP1 no CPT	HT1080 IDH1KD tx	IL-1B inflam inh	ALOX12 inh
CC(=O)OC1CC(OC2C(O)CC(OC3C(O)CC(OC4CCC5(C)C(CCC6C5CCC5(C)C(C7=CC(=O)OC7)C(O)CC65O)C4)OC3C)OC2C)OC(C)C1OC1OC(CO)C(O)C(O)C1O (configuration not stated)	1.46µM*	0.651µM*	1.84µM*	1.3µM*	-80.0*	13.8%
CNCC(=O)c1ccc(O)c(O)c1	-27.3%	.	-4.7%	.	.	-16.4%
CC1OC(OC2CCC3(C=O)[C@H]4CCC5(C)C(C6=CC(=O)OC6)CCC5(O)[C@@H]4CCC3(O)C2)CC(O)C1O (some centres not stated)	.	.	.	.	.	-8.7%
Cc1ccccc1O	14.4%	0.4%	0.6%	3.0%	-5.5	5.8%
C/C=C/c1ccc(OCC(=O)N2CCN(CCOc3ccccc3)CC2)c(OC)c1	.	.	.	.	.	2.5%
Cc1ccc(CN(C)C(=O)c2cccc(S(=O)(=O)N3CCN(c4ccccc4)CC3)c2)cc1	?	-6.4%	14.6µM*	-25.7%	?	0.7%
CC(=O)O[C@@H]1/C=C/[C@](C)(O)C[C@@H](C)C/C=C/[C@H]2[C@@H]3O[C@]3(C)[C@@H](C)[C@H]3[C@H](Cc4ccccc4)NC(=O)[C@@]312	0.517µM*	-20.8%	0.461µM*	?	-0.4	.
O=C(NCc1ccccc1)Oc1cccc(Cl)c1	?	-10.3%	16.4µM*	-3.3%	0.0	?
Cc1cccc(NC(=O)c2ccc(F)c(S(=O)(=O)N3CCN(c4ccc(F)cc4)CC3)c2)c1	?	.	16.4µM*	.	.	?
COC(=O)C1=C(c2ccc(OC(F)(F)F)cc2)C[C@@H]2CC[C@H]1N2C(=O)N1CCc2cc(OC)c(OC)cc2C1	.	.	.	.	.	-10.1%
COc1ccc(-c2nc(CSCC(=O)N3CCN(c4ccc(F)cc4)CC3)c(C)o2)cc1	13µM*	.	8.2µM*	.	.	-0.9%
CC1CCC(NC(=O)c2cn(C)c3ccccc23)CC1 (configuration not stated)	.	.	.	.	.	17.8%
C=C1C(=O)O[C@@H]2C[C@@H](C)[C@H]3C=CC(=O)[C@]3(O)C[C@@H]12	4.61µM*	-19.0%	4.61µM*	-16.1%	-98.8*	9.1%
COc1ccc(CN2CCC3(CC2)C(=O)Nc2ccccc23)cc1	.	.	.	.	.	1.6%[6.33 µM]
CCC(CC)c1cc([C@H]2CN3CC[C@H]2C[C@@H]3CNC(=O)Nc2cccc(C#N)c2)nc(-c2ccncc2)n1	.	.	.	.	.	32.7%
CCCCc1ccc(NC(=O)c2ccc3c(c2)CCN3S(=O)(=O)CC)cc1	7.31µM*	.	3.66µM*	.	.	-28.3%
Cn1nccc1CN1CCCC2(CC(c3cccnc3)=NO2)C1 (configuration not stated)	.	.	.	.	.	11.5%[6.33 µM]
CN(C[C@H](Cc1ccccc1)N(C[C@H](Cc1ccccc1)N(CCC(C)(C)C)N=O)N=O)N=O	18.4µM*	-3.0%	?	-3.1%	-1.3	3.7%
COC(=O)C1=C(c2ccc(OCc3ccccc3)cc2)C[C@@H]2CC[C@H]1N2C(=O)NCc1cccc(C(F)(F)F)c1	20.6µM*	0.1%	20.6µM*	-8.5%	0.0	0.2%
COC(=O)N1CCN(C(=O)Cc2ccc(Cl)c(Cl)c2)[C@H](CN2CCCC2)C1	-20.6%	.	?	.	.	?
CN(C)c1ccc(CC(=O)N2CCN(Cc3ccccc3)CC(O)C2)cc1 (configuration not stated)	.	.	.	.	.	75.1%
c1ccc(CN2C[C@H](c3ccc4c(c3)OCO4)[C@@H]3[C@H]2C2CCN3CC2)nc1	.	.	.	.	.	86.8%
CC[C@H]1CN2CC[C@H]1C[C@@H]2CNS(=O)(=O)c1cccc(F)c1	.	.	.	.	.	12.9%[176 µM]
COC(=O)C1=C(c2ccc(OC(F)(F)F)cc2)C[C@@H]2CC[C@H]1N2C(=O)N1CCOCC1	2.59µM*	-18.2%	1.84µM*	2.4%	0.0	29.6%
CC(=O)Nc1ccc(-c2ccc(=O)n3c2[C@@H]2C[C@@H](CN(C(=O)c4ccccc4)C2)C3)cc1	.	.	.	.	.	69.1%[176 µM]
SMILES	TDP1 cell CPT	HT1080-NT tox	DT40 TDP1 no CPT	HT1080 IDH1KD tx	IL-1B inflam inh	ALOX12 inh
CN1C(=O)NC(=O)/C(=C/c2ccc([N+](=O)[O-])s2)C1=O	4.11µM*	-25.4%	3.26µM*	-7.6%	-18.5	?
O=C(NCc1ccc(F)cc1)[C@H]1CN2CC[C@H]1C[C@@H]2Cn1cc(-c2ccccc2)nn1	.	.	.	.	.	1.1%[176 µM]
CCCc1c(-c2ccccc2F)ncn1CCc1ccccc1OC	3.66µM*	?	2.59µM*	?	-69.8*	?
O=C(Cc1ccccc1Cl)N1CCN(C2CCN(CCc3ccccc3)C2=O)CC1 (configuration not stated)	.	.	.	.	.	70.0%
Cc1nc(-c2ccc(N(C)C)cc2)cc([C@H]2CN3CC[C@H]2C[C@@H]3CNCc2cccc(C#N)c2)n1	.	.	.	.	.	46.5%
CC1CCC(c2nnnn2-c2ccccc2)(N2CCOCC2)CC1 (configuration not stated)	.	.	.	.	.	-0.9%
COc1ccccc1CNCCc1cccc(Cl)c1	18.4µM*	-20.6%	14.6µM*	-25.4%	.	-21.8%
CN1C[C@H](C(=O)N[C@]2(C)O[C@@]3(O)[C@@H]4CCCN4C(=O)[C@H](Cc4ccccc4)N3C2=O)C[C@@H]2c3cccc4[nH]cc(c34)C[C@H]21	?	.	?	.	.	-13.5%[22.9 µM]
CC(C)c1ccc2c(c1)C(N1CCNCC1)Cc1ccc(F)cc1S2 (configuration not stated)	?	-8.2%	25.9µM*	?	-97.3*	?
Oc1ccc2c3c1OC1c4oc5ccccc5c4C[C@@]4(O)[C@@H](C2)N(CC2CC2)CC[C@]314 (some centres not stated)	-25.3%	?	?	?	-50.1*	1.7%
O=C1NC2(Cc3ccccc31)CN(C1COC1)C2	.	.	.	.	.	1.8%[12.5 µM]
O=C(Nc1ccccc1)C1=C[C@H](c2ccccc2)C[C@H](OCCCCO)O1	16.4µM*	-16.1%	?	-21.5%	-18.6	-12.8%
O=c1c(C=NCc2cccs2)c(O)n(C2CCCCC2)c(=O)n1C1CCCCC1	-26.1%	-13.2%	?	-24.7%	-6.0	-0.4%
COc1cc(OC)c(NS(=O)(=O)c2cc(-c3cnc(C4CC4)o3)ccc2C)cc1Cl	13µM*	.	6.51µM*	.	.	-5.1%
COc1cc(/C=C/c2ccc3ccccc3[n+]2C)cc(OC)c1OC	?	.	12.6µM*	.	.	.

High-throughput results (PubChem BioAssay)
